Results as given in PubChem BioAssay.
Active and inactive are the calls of the source.

How the values were obtained:
[1] = target: Albumin (Bos taurus) (UniProt P02769); assay: bovine serum albumin binders on microarray, profiling panel, artefact control for SMM control protein annotation, biochemical, small-molecule microarray, Alexa647 label, 635/667 nm fluorescence (AID 1118); settings: BSA-A647 binding, fluorescence 635 nm, higher = more signal;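 note: score merges 667 nm emission intensity and signal-to-noise per printed compound spot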
Sequence of Albumin (Bos taurus) (P02769 whole entry, looked up): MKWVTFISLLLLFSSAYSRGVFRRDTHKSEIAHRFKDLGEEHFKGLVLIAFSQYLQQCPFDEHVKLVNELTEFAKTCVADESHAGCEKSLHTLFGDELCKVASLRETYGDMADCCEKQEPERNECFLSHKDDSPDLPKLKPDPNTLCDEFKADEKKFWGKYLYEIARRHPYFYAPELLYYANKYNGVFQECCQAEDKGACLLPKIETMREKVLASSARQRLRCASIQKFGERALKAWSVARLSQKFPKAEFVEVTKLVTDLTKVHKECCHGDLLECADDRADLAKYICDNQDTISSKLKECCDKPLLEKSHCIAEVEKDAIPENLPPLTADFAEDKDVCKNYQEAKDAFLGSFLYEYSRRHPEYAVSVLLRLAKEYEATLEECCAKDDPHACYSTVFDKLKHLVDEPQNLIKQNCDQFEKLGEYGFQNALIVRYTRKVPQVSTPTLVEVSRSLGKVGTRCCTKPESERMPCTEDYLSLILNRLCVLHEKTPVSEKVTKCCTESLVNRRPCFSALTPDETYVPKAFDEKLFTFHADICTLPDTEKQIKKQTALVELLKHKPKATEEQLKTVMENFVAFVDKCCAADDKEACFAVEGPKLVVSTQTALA

[2] = small-molecule microarray binders of probe aXIP, primary screen, biochemical, NeuroSMM set, 635/667 nm fluorescence (AID 1119); settings: higher = more signal, called active from +8 up or from −8 down;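 note: probe is the protein aXip251-270 applied at 1 µg/mL to compound-printed slides; binding of probe to printed compounds measured as 667 nm fluorescence plus signal to noise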
[3] = small-molecule binders of probe aNOTCH3, primary screen, biochemical, small-molecule microarray, 635/667 nm fluorescence (AID 1120); settings: higher = more signal;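 note: probe is a biotin-tagged antibody raised against NOTCH3 rather than NOTCH3 protein; score merges spot fluorescence near 667 nm with spot signal to noise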
[4] = small-molecule binders of probe aNOTCH2, primary screen, biochemical, small-molecule microarray, 635/667 nm fluorescence (AID 1121); settings: higher = more signal;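 note: score merges feature fluorescence read at 667 nm with its signal to noise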
[5] = target: Carbonic anhydrase 2 (Homo sapiens) (UniProt P00918); assay: CAII small-molecule binders, profiling panel, biochemical, small-molecule microarray, Alexa647-labelled CAII (AID 1122); settings: CAII-A647 binding fluorescence, higher = more signal
[6] = COS7 lysate on small-molecule microarray, probe aHis, 635 nm (AID 1123); settings: COS7 cell lysate, fluorescence, higher = more signal;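 note: z-score combines 667nm fluorescence intensity with signal-to-noise per printed compound spot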
[7] = compound binding in COS7 lysate, probe aLAP1, primary screen, cell lysate, small-molecule microarray (AID 1124); settings: probe aLAP1, fluorescence, higher = more signal;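 note: lysate comes from COS7 cells expressing LAP1 and is applied at 0.3 µg/mL; score merges spot fluorescence near 667 nm with signal-to-noise over triplicate slides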
[8] = tested on: Sam68 (KHDRBS1); assay: Sam68 small-molecule binders, primary screen, biochemical, small-molecule microarray, 635 nm fluorescence (AID 1125); settings: small-molecule microarray binding, higher = more signal;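 note: score merges 667 nm channel intensity with signal to noise over triplicate slides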
[9] = tested on: Chordin-like protein 2 (CHRDL2); assay: CHRDL2 small-molecule binders, primary screen, biochemical, small-molecule microarray, 635 nm fluorescence (AID 1126); settings: small-molecule microarray binding, fluorescence 635 nm; higher = more signal;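 note: printed compound slides probed with Chrdl2 protein at 4 µg/mL for 1 h at 4 C; score merges 667 nm emission intensity with signal to noise over three replicate slides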
[10] = target: Concanavalin-A (Canavalia ensiformis) (UniProt P02866); assay: ConA small-molecule binders, primary screen, artefact control for SMM control protein annotation, biochemical, small-molecule microarray, Alexa647 label, 635 nm (AID 1127); settings: ConA-A647 binding fluorescence, higher = more signal;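 note: z combines 667 nm emission intensity with signal-to-noise across three replicate slides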
Sequence of Concanavalin-A (Canavalia ensiformis) (P02866 whole entry, looked up): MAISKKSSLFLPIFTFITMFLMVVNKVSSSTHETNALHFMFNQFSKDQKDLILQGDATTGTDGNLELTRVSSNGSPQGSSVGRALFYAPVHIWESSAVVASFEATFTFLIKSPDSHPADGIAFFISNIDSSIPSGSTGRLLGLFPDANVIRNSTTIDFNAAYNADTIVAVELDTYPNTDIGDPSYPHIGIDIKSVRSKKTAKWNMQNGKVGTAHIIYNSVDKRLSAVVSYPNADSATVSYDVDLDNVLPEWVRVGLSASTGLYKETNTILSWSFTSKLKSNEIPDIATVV

[11] = anti-His antibody binders, primary screen, artefact control for SMM control protein annotation, biochemical, small-molecule microarray, 635 nm fluorescence (AID 1128); settings: anti-His Alexa647 antibody binding, higher = more signal;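 note: score merges feature fluorescence with signal-to-noise for each printed compound spot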
[12] = tested on: Human papillomavirus type 1a E7 protein (residues 1-88); assay: HPV1a E7 small-molecule binders, primary screen, biochemical, small-molecule microarray, residues 1-88, 635 nm (AID 1129); settings: small-molecule microarray binding, fluorescence 635 nm; higher = more signal
[13] = target: Focal adhesion kinase 1 (Homo sapiens) (UniProt Q05397); assay: small-molecule microarray binders of FAK, primary screen, biochemical, 635/667 nm fluorescence, BSA, DTT (AID 1130); settings: PTK2 binding, 635 nm fluorescence, higher = more signal;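 note: composite of spot emission at 667 nm and signal to noise over triplicate slides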
Sequence of Focal adhesion kinase 1 (Homo sapiens) (Q05397 whole entry, looked up): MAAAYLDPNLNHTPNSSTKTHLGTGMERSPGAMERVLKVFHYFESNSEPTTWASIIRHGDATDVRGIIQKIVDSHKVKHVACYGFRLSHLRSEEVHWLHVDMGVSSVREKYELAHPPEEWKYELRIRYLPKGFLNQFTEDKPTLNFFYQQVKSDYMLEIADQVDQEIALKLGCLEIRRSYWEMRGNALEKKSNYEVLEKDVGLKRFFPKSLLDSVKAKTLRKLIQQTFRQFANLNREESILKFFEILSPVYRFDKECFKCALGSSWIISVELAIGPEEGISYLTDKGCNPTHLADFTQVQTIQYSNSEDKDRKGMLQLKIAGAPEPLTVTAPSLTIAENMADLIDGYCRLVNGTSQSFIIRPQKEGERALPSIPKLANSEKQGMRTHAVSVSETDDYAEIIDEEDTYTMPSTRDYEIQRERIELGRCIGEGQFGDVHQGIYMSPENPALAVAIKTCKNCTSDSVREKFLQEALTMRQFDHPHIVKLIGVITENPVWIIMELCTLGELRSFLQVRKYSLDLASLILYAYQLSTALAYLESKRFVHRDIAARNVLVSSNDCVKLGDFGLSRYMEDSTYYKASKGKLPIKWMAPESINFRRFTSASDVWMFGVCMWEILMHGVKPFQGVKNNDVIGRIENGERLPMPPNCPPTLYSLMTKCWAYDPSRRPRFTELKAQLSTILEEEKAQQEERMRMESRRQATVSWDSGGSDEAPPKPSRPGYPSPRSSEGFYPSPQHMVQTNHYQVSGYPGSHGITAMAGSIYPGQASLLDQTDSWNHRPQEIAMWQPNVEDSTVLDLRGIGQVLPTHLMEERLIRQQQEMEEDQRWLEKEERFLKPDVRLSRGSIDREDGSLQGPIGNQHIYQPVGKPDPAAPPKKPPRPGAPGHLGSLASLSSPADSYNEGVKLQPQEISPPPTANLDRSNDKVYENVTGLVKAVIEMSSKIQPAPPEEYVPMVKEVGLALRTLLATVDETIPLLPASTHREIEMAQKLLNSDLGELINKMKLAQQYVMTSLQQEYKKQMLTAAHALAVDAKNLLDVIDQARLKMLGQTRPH

[14] = tested on: Fibrinogen (Alexa647-labelled); assay: fibrinogen binders on compound microarrays, profiling panel, artefact control for SMM control-protein annotation, biochemical, small-molecule microarray, 635/667 nm fluorescence (AID 1131); settings: fibrinogen-A647 binding fluorescence, higher = more signal;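 note: z-score merges 667 nm fluorescence with per-spot signal-to-noise over triplicate slides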
[15] = target: Follistatin (Homo sapiens) (UniProt P19883); assay: follistatin binders on small-molecule microarrays, primary screen, biochemical, small-molecule microarray, 635/667 nm fluorescence (AID 1132); settings: FST binding, 635 nm fluorescence, higher = more signal
Sequence of Follistatin (Homo sapiens) (P19883 whole entry, looked up): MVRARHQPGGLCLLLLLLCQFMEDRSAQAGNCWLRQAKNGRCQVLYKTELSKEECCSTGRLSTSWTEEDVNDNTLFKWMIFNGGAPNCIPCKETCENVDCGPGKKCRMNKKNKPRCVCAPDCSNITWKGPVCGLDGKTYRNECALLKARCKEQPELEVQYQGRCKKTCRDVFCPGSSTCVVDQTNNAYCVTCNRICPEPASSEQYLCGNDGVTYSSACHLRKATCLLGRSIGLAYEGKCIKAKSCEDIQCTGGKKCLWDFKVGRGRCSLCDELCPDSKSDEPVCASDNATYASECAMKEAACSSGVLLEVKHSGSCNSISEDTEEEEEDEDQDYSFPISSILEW

[16] = target: Fibroblast growth factor 2 (Homo sapiens) (UniProt P09038); assay: FGF2 binders on small-molecule microarrays, primary screen, biochemical, small-molecule microarray, 635/667 nm fluorescence (AID 1133); settings: small-molecule microarray binding, FGF2, fluorescence 635/667; higher = more signal
Sequence of Fibroblast growth factor 2 (Homo sapiens) (P09038 whole entry, looked up): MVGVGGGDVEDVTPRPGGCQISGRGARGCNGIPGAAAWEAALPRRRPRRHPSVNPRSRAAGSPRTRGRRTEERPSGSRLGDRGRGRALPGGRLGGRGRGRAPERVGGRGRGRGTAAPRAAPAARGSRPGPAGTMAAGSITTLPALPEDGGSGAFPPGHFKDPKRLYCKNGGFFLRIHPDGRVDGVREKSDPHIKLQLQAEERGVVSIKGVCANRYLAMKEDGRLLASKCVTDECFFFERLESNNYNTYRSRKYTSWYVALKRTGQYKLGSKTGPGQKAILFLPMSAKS

[17] = mitochondrial membrane potential change in A549 cells, profiling panel, cell-based, JC-1 fluorescence, basal, 24 h, 100 nL (AID 1138); settings: higher = more signal;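 note: A549 lung adenocarcinoma cells under basal conditions with no added stimulus; test concentration not given here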
[18] = tested on: Lefty1; assay: Lefty1 binders on small-molecule microarrays, primary screen, biochemical, small-molecule microarray, 635/667 nm fluorescence (AID 1139); settings: small-molecule microarray binding, fluorescence 635/667; higher = more signal
[19] = tested on: wheat germ agglutinin (Triticum aestivum), Alexa647-labelled; assay: wheat germ agglutinin binders on compound microarrays, profiling panel, artefact control for SMM control-protein annotation, biochemical, small-molecule microarray, 635/667 nm fluorescence (AID 1140); settings: WGA-A647 binding, 635 nm fluorescence, higher = more signal;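 note: score merges 667 nm feature emission with signal to noise over triplicate slides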
[20] = target: Luciferin 4-monooxygenase (Photinus pyralis) (UniProt P08659); assay: firefly luciferase enzyme inhibitors, primary screen, biochemical, luminescence, purified enzyme, 2006 set (AID 1141); settings: SteadyGlo luminescence, 30 min, higher = more signal, called active from +8 up or from −8 down;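 note: cell-free assay with purified firefly luciferase at 100 ng per well in PBS; test concentration not given here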
Sequence of Luciferin 4-monooxygenase (Photinus pyralis) (P08659 whole entry, looked up): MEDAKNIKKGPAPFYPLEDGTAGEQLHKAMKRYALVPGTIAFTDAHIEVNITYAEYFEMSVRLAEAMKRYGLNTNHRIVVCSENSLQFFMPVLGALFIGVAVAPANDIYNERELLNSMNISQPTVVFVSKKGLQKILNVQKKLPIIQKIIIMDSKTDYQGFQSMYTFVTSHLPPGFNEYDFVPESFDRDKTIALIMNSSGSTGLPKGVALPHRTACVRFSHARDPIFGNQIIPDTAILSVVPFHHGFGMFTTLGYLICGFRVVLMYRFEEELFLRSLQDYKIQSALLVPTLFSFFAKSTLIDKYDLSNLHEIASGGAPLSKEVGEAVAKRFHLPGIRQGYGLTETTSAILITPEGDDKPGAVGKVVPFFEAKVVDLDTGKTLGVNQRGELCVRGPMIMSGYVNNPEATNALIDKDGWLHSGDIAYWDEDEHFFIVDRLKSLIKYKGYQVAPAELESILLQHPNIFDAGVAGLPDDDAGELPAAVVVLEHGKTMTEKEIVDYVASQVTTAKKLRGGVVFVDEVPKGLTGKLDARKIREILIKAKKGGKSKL

Row | Compound | composite z-score [1] | composite Z-score [2] | composite z-score [3] | composite z-score [4] | composite z-score [5] | composite z-score [6] | composite z-score [7] | composite z-score [8] | composite z-score [9] | composite z-score [10] | composite z-score [11] | composite z-score [12] | composite z-score [13] | composite z-score [14] | composite z-score [15] | composite z-score [16] | z-score [17] | composite z-score [18] | composite z-score [19] | z-score [20]
1 | CN(C)C(=O)[C@]1(CCC(=O)OC(C)(C)C)N=C(c2ccc(OCCCO)cc2)O[C@@H]1c1ccccc1CN=[N+]=[N-] | 1.01 | -0.579 (inactive) | 0.0749 | -0.0037 | 0.673 | 3.17 | 1.15 | 1.34 | -1.24 | 1.12 | 1.31 | 1.21 | 0.706 | 0.961 | 1.25 | -0.0399 | 1.03 | 0.0183 | 1.42 | -0.703 (inactive)
2 | COCCOC(=O)N1C(=O)[C@@]2(c3cc(C#CC4=CCCCC4)ccc31)[C@H](C(=O)Nc1nc3ccccc3s1)[C@H]1C(=O)O[C@H](c3ccccc3)[C@H](c3ccccc3)N1[C@@H]2c1ccc(O)cc1 | 0.817 | 2.58 (inactive) | -0.0279 | -0.166 | 0.661 | 1.68 | 0.61 | 1.31 | 0.408 | 1.18 | 0.174 | 1.21 | 1.38 | 0.362 | 1.39 | 1.7 | -2.1 | 0.869 | 0.529 | -1.5 (inactive)
3 | CC(C)C(CO)N1C(=O)[C@@H]2C3C(=O)OCCC/C=C\[C@H]3OC23C=CCN(Cn2nnc4ccccc42)C(=O)[C@@H]13 (stereo not given in full) | -0.37 | -0.0983 (inactive) | -0.256 | -0.181 | 0.885 | 0.295 | 0.685 | 0.713 | -0.81 | -0.662 | 2.67 | -0.233 | -0.0444 | -1.18 | -0.0048 | -1.08 | -0.477 | -0.0488 | -0.422 | -0.0817 (inactive)
4 | CCOC(=O)C[C@H]1[C@H](OC(=O)c2ccccc2-c2ccccc2)[C@@H](NC(=O)c2ccc3ccccc3c2)c2cc(OCCCO)ccc2N1C(=O)c1ccccc1 | 0.5 | -0.0287 (inactive) | 0.138 | -0.206 | 0.355 | 0.462 | -0.0843 | 0.735 | 0.578 | 0.215 | 1.49 | 0.844 | 0.288 | 0.609 | 0.91 | 1.08 | 1.04 | 0.868 | -0.0223 | -0.124 (inactive)
5 | CCCCN1CC=CC23O[C@@H]4/C=C\CCCOC(=O)C4[C@H]2C(=O)N(CCO)[C@@H]3C1=O (stereo not given in full) | 0.634 | 0.257 (inactive) | -0.426 | -0.161 | 0.321 | 1.1 | -0.0065 | 0.109 | -1.08 | -0.557 | 1.3 | 0.0166 | 0.101 | -1.25 | -1.03 | -1.33 | -0.655 | -0.832 | -0.724 | 1.19 (inactive)
6 | CCOC(=O)C[C@H]1[C@H](OC(=O)Cc2ccc3c(c2)OCO3)[C@@H](NC(=O)C2CCCCC2)c2cc(OCCCO)ccc2N1C(=O)c1ccccc1 | 0.869 | 0.394 (inactive) | -0.0647 | -0.14 | 0.112 | 0.469 | 0.124 | 0.249 | -0.311 | 0.833 | 0.0657 | -0.0497 | 0.408 | 0.744 | -0.2 | 0.0099 | 1.76 | 0.218 | 0.0468 | -1.23 (inactive)
7 | COc1ccc(C#Cc2ccc3c(c2)[C@]2(C(=O)N3)[C@H](c3ccc(OCCO)cc3)N3[C@H](c4ccccc4)[C@H](c4ccccc4)OC(=O)[C@H]3[C@@H]2C(=O)NC[C@H](O)c2ccccc2)cc1 | 0.615 | -0.128 (inactive) | 0.779 | -0.0531 | 0.496 | 1.71 | 0.117 | 1.3 | 0.152 | 1.02 | 0.825 | 1.23 | 0.116 | 0.928 | 0.789 | 1.05 | -1.54 | 0.906 | 0.887 | -0.0696 (inactive)
8 | O=C(NCc1ccc(F)cc1)[C@H]1C[C@H]2C(=O)NCC(=O)N2[C@H]1c1ccc(O)cc1 | -0.447 | 0.534 (inactive) | 0.0066 | -0.084 | 0.694 | 1.43 | 0.112 | 1.07 | 0.491 | 0.8 | 1.63 | -0.121 | 0.0061 | 0.611 | 1.45 | 1.89 | 0.576 | 1.35 | 0.187 | -0.0852 (inactive)
9 | COCC(=C=CC[C@H](O)c1ccc(CO)o1)CCO | 0.0697 | 0.701 (inactive) | 0.0066 | -0.14 | 0.748 | 1.27 | -0.0497 | 0.601 | 0.0549 | 0.494 | 1.28 | 0.58 | 0.646 | 0.501 | 1.3 | 1.14 | 0.0889 | 0.915 | 0.277 | -0.561 (inactive)
10 | C=CCNC(=O)[C@@H]1[C@H]2C(=O)O[C@H](c3ccccc3)[C@H](c3ccccc3)N2[C@H](c2ccccc2OCCO)[C@@]12C(=O)Nc1ccc(C#CCC(C(=O)OC)C(=O)OC)cc12 | -0.0735 | 0.822 (inactive) | 0.514 | 0.283 | 0.648 | 1.66 | 1.62 | 1.27 | -0.14 | 0.727 | 1.03 | 1.2 | 0.978 | 0.0251 | 0.67 | 0.335 | -1.44 | -0.0767 | 0.551 | -0.238 (inactive)
11 | CO[C@H]1O[C@H](CO)[C@@H](OC(=O)Nc2ccc3c(c2)OCO3)[C@H](OC(=O)Nc2ccc3c(c2)OCO3)[C@@H]1OC(=O)Nc1ccc2c(c1)OCO2 | 0.792 | 0.871 (inactive) | 0.0789 | -0.0349 | 0.572 | 2.51 | 0.943 | 1.31 | 0.12 | 0.954 | 1.67 | 1.3 | 0.347 | 1 | 0.997 | 0.366 | 0.0347 | 0.484 | 0.682 | -9.67 (active)
